From PubChem
The full list was thinned out, with hits kept by preference.
TDP1 cell CPT: qHTS for Inhibitors of human tyrosyl-DNA phosphodiesterase 1 (TDP1): qHTS in cells in presence of CPT; chicken DT40 Tdp1-/-;hTDP1 cells + 20 nM CPT, ATP luminescence, 48 h; hit rate 12% among 420,000; Potency, µM (highest dose often 46.2 µM), without a hit: at the highest dose activity change, negative = growth inhibition, actives largely listed as inhibitors; note: potency is the fitted concentration of half-maximal effect; nearly all actives have a fitted effect of over 55% in size
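Cell growth measured by CellTiter-Glo luminescence after a minimum 48 h, 37 C compound exposure with 20 nM CPT in Tdp1-knockout DT40 cells stably expressing hTDP1, seeded 400/well; qHTS titration format.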
HT1080-NT tox: qHTS for induction of synthetic lethality in tumor cells producing 2HG: qHTS for the HT-1080-NT fibrosarcoma cell line | HT-1080-NT fibrosarcoma viability, CellTiter-Glo ATP luminescence, 48 h | Potency, µM (titrated, usually from 46.1 µM), without a hit: top-dose activity, negative = less viability, hits mostly cytotoxic | hit rate 1.6% among 360,000;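 note: NT is the 2HG producing partner of a matched IDH1 knockdown line; potency is the fitted concentration of half-maximal effect; 0% = DMSO-treated cells and -100% = media-only wells without cells; nearly all actives have a fitted effect of over 55% in size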
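HT-1080-NT fibrosarcoma cells (2HG-overproducing), 750 cells/well in RPMI with 5% FBS, dosed after 2 h and incubated 48 h at 37C. CellTiter-Glo luminescence normalized to DMSO and no-cell wells; concentration-response curves fitted and classed.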
IL-1B inflam inh: qHTS for Inhibitors of Inflammasome Signaling: IL-1-beta AlphaLISA Primary Screen | hit rate 4.7% among 360,000 | THP-1 LPS/ATP IL-1B secretion, AlphaLISA, 16 h; stronger effect = lower value | activity change, % at 57.5 µM; in the data active = activity change below about -50%; inconclusive = mostly about -30% to -49%
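THP-1 cells pretreated 1 hr with compounds (up to 57.5 uM final), then stimulated with LPS (250 ng/mL final) plus ATP (1.25 mM final); secreted IL-1B measured by AlphaLISA after 16 hr, decreased signal indicating inhibition.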
12-LOX inh: Primary qHTS assay for inhibitors of human arachidonate 12S-lipoxygenase (ALOX12): Round 2; AID 1671190, 2021; Potency, µM (titrated, usually from 108 µM), inactives show at the top dose activity change, negative = inhibition, most hits filed as inhibitors; hit rate 1.1% among 580,000; purified 12hLO, xylenol orange hydroperoxide absorbance; note: potency is the fitted concentration of half-maximal effect
Target sequence (P18054 whole entry, looked up): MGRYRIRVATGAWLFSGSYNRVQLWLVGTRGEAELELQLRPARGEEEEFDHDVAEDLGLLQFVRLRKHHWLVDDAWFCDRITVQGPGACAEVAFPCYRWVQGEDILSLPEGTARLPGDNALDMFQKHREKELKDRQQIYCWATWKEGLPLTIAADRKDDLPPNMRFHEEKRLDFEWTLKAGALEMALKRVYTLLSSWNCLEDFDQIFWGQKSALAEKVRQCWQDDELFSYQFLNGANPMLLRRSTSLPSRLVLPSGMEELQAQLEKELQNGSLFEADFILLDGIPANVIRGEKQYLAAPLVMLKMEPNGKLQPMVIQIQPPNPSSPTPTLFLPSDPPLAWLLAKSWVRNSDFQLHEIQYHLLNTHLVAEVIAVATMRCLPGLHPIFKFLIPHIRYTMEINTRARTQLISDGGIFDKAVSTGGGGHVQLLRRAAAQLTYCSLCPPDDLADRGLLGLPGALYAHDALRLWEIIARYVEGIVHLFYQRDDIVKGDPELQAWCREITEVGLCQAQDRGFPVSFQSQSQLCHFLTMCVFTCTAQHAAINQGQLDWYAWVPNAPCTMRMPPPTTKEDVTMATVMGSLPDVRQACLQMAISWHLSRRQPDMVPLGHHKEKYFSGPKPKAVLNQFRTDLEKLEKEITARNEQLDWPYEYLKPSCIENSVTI
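Hydroperoxide product was detected by ferrous iron/xylenol orange as the 573 to 405 nm absorbance ratio. Arachidonic acid at 40 uM (final) was turned over for 30 min at room temperature by 150 nM human 12hLO, pH 7.0 Hepes buffer, after 15 min compound preincubation.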
TDP1 cell noCPT: qHTS for Inhibitors of human tyrosyl-DNA phosphodiesterase 1 (TDP1): qHTS in cells in absence of CPT; DT40 Tdp1-/- hTDP1 cells, no CPT, ATP luminescence, 48 h; Potency, µM (doses to about 46.2 µM), inactives show at the highest dose activity change, negative = growth inhibition, most hits filed as inhibitors; hit rate 15% among 420,000; note: potency is the fitted concentration of half-maximal effect; nearly all actives have a fitted effect of over 55% in size
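Luminescent ATP content (CellTiter-Glo) served as the growth readout. Knockout chicken DT40 cells expressing human TDP1 were exposed to compounds without camptothecin for a minimum 48 hr at 37 °C.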
HT1080 IDH1KD tx: qHTS for induction of synthetic lethality in tumor cells producing 2HG: qHTS for the HT-1080-IDH1KD cell line; HT-1080 IDH1 knockdown viability, ATP luminescence, 48 h; Potency, µM (doses to about 46.1 µM), without a hit: top-dose activity, negative = toxicity, hits mostly cytotoxic; hit rate 2% among 360,000; AID 686971, 2013;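 note: potency is the fitted concentration of half-maximal effect; 0% = DMSO wells and -100% = cell-free medium wells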
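After a 2 h attachment period, IDH1KD HT-1080 cells took pin-transferred compound for 48 h at 37 °C; ATP-based luminescence after 10 min room-temperature reagent incubation reported viability.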
* = called active by the depositor; u = inconclusive; x = no result shown; [ ] = remark or other dose. Unless noted, calls come from the whole dose curve; as a rule, active = well fitted curve in the direction sought with a large enough effect; inconclusive = small, poorly fitted or top-dose-only effect, or another doubt; inactive = no such curve, though single readings can be large; an effect the other way counts as inactive or inconclusive. Unless noted, % is set by controls: 0 for no effect and ±100 for the full control effect.

SMILES | TDP1 cell CPT | HT1080-NT tox | IL-1B inflam inh | 12-LOX inh | TDP1 cell noCPT | HT1080 IDH1KD tx
CCCc1[nH]nc2c1C(c1ccc(O)c(OC)c1)C(C#N)=C(N)O2 (stereo not given) | -16% | 1% | -67* | 0% | -25% | -3%
N#Cc1ccc(C(=O)NCCCSc2ccccc2)cc1 | u | -3% | 14 | 1% | 21µM* | -15%
N#Cc1cccc(NC(=O)c2cc3c(s2)-c2ccc(Cl)cc2SC3)c1 | 26µM* | x | x | u | 23µM* | x
COc1ccc(-c2ccccc2C(=O)N(C(C)C)C(C)C)c2cccnc12 | x | x | x | 2% | x | x
CC1=Nc2cc(C(=O)NC(C)c3ccccc3)ccc2Sc2ccccc21 (stereo not given) | x | x | x | -4% | x | x
O=C(CCS(=O)(=O)c1ccc(Cl)cc1)Nc1nnc(-c2cccs2)o1 | 16µM* | -28% | -17 | -10% | 16µM* | -17%
COc1ccccc1-c1cccc(CN)c1 | x | x | x | 12%[12.5 µM] | x | x
CC(C)CCNC(=O)c1nccnc1N | x | x | x | 16% | x | x
COc1cccc(C=NNC(=O)c2ccncc2)c1O | 0.92µM* | u | 185 | 7% | 0.18µM* | 1.5µM*
CCOC(=O)c1c(NC(=O)C(NCCN(C)C)c2ccccc2)sc2c1CCCC2 (stereo not given) | 0.65µM* | u | -108* | u | 2.1µM* | 18µM*
O=C(NCCc1ccc(Cl)cc1)c1cc(S(=O)(=O)N2CCCC2)ccc1F | 26µM* | -7% | -5 | 2% | 16µM* | -17%
CCOC(=O)c1sc(NC(=O)c2ccc(=O)[nH]c2)nc1C | -6% | 19% | 7 | -15% | -12% | 0%
CCOC(=O)N1CCN(C(=O)c2ccccc2-c2ccccc2)CC1 | 3.7µM* | 10µM* | 27 | 50% | 3.3µM* | 7.3µM*
CO[C@H]1C(=O)N(C(C)C)[C@H]1C1CCN(S(=O)(=O)c2cn(C)cn2)CC1 | x | x | x | 44% | x | x
CN(Cc1ccccc1)S(=O)(=O)c1ccc(Cl)c(C(=O)NCc2ccc3c(c2)OCO3)c1 | u | -6% | -3 | -14% | u | -11%
COc1ccc(-c2nc3c(c(SCC(=O)Nc4cc(C)cc(C)c4)n2)Cc2c(CO)cnc(C)c2O3)cc1 | -4% | x | x | -24% | -12% | x
COc1cccc(-c2ccc3c(N)c(C(=O)c4ccc(Cl)cc4)sc3n2)c1 | 8.2µM* | x | x | -19% | 7.3µM* | x
CCOc1ccccc1/C=N/NC(=O)c1cccc(Cl)c1 | -29% | 5% | 0 | -9% | -32% | 14%
Cc1cc(C(=O)N2CCCCCC2)cc(S(=O)(=O)N2CCC(C)CC2)c1C | x | x | x | 11% | x | x
Cc1nc(Nc2ncc(C(=O)Nc3c(C)cccc3Cl)s2)cc(N2CCN(CCO)CC2)n1 | 2.1µM* | x | x | u | 2.4µM* | x
CN(C)C(=O)c1ccc(N2CC3CC(C2)[C@H]2CCCC(=O)N2C3)nc1 (stereo not given in full) | x | x | x | 0% | x | x
CC(=O)Nc1ccc(NC(=O)COc2ccc3c(C)cc(=O)oc3c2C)cc1 | x | x | x | 9% | x | x
CCOc1ccc(C(C)=O)cc1CSC(=N)N | u | -10% | 4 | -15% | 21µM* | 0%
COCCN1CC(c2n[nH]c(C3CCOCC3)n2)CCC1=O (stereo not given) | x | x | x | -13% | x | x
CC(C)(C)OC(=O)CN1C(=O)C(Sc2n[nH]c(-c3ccccc3)n2)CCc2ccccc21 (stereo not given) | -2% | 2% | 16 | 2%[57.4 µM] | -5% | -3%
SMILES | TDP1 cell CPT | HT1080-NT tox | IL-1B inflam inh | 12-LOX inh | TDP1 cell noCPT | HT1080 IDH1KD tx
COCC(=O)N(C)C(C)c1cccs1 (stereo not given) | x | x | x | 28%[176 µM] | x | x
CCCCC(NC(C)=O)c1nc2ccccc2n1CCCC (stereo not given) | 4.1µM* | 15% | -17 | -14% | 2.1µM* | 15%
O=C(N/N=C\c1cc(Cl)ccc1O)c1ccc(S(=O)(=O)N2CCCCC2)cc1 | 0.65µM* | 7.3µM* | 62 | 3% | 0.73µM* | 2.3µM*
COc1ccc(C(=O)NC2CCCc3c2cnn3-c2cccc(C)c2C)o1 (stereo not given) | 21µM* | 21µM* | 0 | 2% | 23µM* | u
COc1ccc(-c2cc(N3CCCC3)n3ncnc3n2)cc1 | u | -8% | u | 5% | u | -14%
CCc1nc2c(OCc3cccc(Cl)c3)cccn2c1N(C)C(=O)CC(C)C | u | u | 2 | -6% | 21µM* | u
O=C1OC(c2cc(I)c(O)c(I)c2)(c2cc(I)c(O)c(I)c2)c2ccccc21 | x | x | x | 10µM* | x | x
CCc1nc(N2CCN(C(=S)NCCCOC)CC2)c2c3c(sc2n1)CCCC3 | 16µM* | u | u | 0% | 16µM* | -6%
O=c1[nH][nH]c2c1[C@H](CCc1cccc(Cl)c1)O[C@H](CCc1ccccc1)C2 | u | -6% | 0 | -9% | 18µM* | -22%
COc1cc(C(=O)N2CCCc3ccccc32)cc(OC)c1OC | 18µM* | u | 35 | 4% | 21µM* | u
O=C1NCCCCCCN(Cc2ccncc2)[C@@H]2CN(Cc3ccncc3)CC[C@H]12 | x | x | x | 87% | x | x
C=CC(=O)Nc1cccc(CN2C(=O)N(c3cc(OC)cc(OC)c3)Cc3cnc(NCCCCN(CC)CC)nc32)c1 | -12% | -14% | -60* | x | u | 1%
CC(C)(C)c1ccc(-c2nnc(SCCOc3ccccc3Cl)n2-c2ccccc2)cc1 | x | x | x | -4% | x | x
O=C(Nc1ccc(F)cc1F)N1CCN(c2ccc(Cl)c(Cl)c2)CC1 | 6.5µM* | x | x | -25% | 4.6µM* | x
Cc1nn2c(-c3cccc(NC(=O)CSc4nc5ccccc5o4)c3)nnc2c2ccccc12 | 12µM* | -23% | -17 | 22% | 7.3µM* | -23%
COC(=O)c1ccc(C(NC(=O)OCc2ccccc2)/C(F)=C/[C@@H](C)C(=O)NCc2ccc(-c3ccccc3)cc2)cc1 (stereo not given in full) | 16µM* | -9% | -2 | x | u | 9%
Cc1cc(/C=C2\Sc3ccccc3N2C)cc(C)[n+]1CC1CCCO1 (stereo not given) | 0.0082µM* | 9.2µM* | -101* | -23% | 0.026µM* | u
COc1ccc(CNC(=O)c2cccc3c(-c4cccnc4)coc23)cc1OC | 1.2µM* | u | -20 | u | 1.5µM* | u
